Tau ThT inhib: qHTS for Inhibitors of Tau Fibril Formation, Thioflavin T Binding; recombinant tau K18 P301L, heparin-induced fibrillization, ThT fluorescence; Microtubule-associated protein tau (Homo sapiens), P10636; AID 1460, 2008; Potency, µM (series often up to 57.4 µM), hits mostly inhibitors; 2.1% of 270,000 active; also: nearly all actives have a fitted effect of over 55% in size
Target sequence (P10636 561-689 P618L limits assumed): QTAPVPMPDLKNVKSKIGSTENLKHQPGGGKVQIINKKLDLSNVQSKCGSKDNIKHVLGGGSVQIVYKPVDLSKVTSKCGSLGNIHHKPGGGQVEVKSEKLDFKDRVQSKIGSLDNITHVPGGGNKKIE
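Heparin-induced fibrillization of the P301L-mutant K18 repeat-domain fragment of human tau was followed by ThT binding in quantitative high-throughput format.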
Tau fluor counter: Counterscreen qHTS for Inhibitors of Tau Fibril Formation, Fluorescence Polarization. 0.93% of 280,000 active. tau K18 P301L (four-repeat tau fragment) Alexa594 fluorescence, heparin fibrillization. Potency, µM (titrated, usually from 57.7 µM); also: nearly all actives have a fitted effect of over 55% in size
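Human K18 P301L tau (15 uM unlabeled plus 0.24 uM Alexa 594-labeled, final) in 100 mM sodium acetate pH 7 was mixed with compound and 20 uM heparin and incubated 6 hr at 37 C.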
PNC inhibitor: High Content Assay for Compounds that inhibit the Assembly of the Perinucleolar Compartment; PC3M PTB-GFP, PNC prevalence imaging, 16 h; stronger effect = lower value; activity change (PNC), negative = inhibition, % at 10 µM; 3.1% of 140,000 active; AID 2417, 2010;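 active = readout at or below -70, meaning at least 70% loss of cells showing the perinucleolar compartment, a nuclear body marking cancer cells; inconclusive = readout between -30 and a set limit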
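Read-out is percentage of cells bearing a perinucleolar compartment, from automated 20x imaging of fixed, Hoechst-stained PC3M PTB-GFP cells. Cells were seeded 4 h, then exposed 16 h to compound (23 nl of library stock) in duplicate plates.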
NPSR antag: qHTS Assay for Antagonists of the Neuropeptide S Receptor: cAMP Signal Transduction | 1% of 220,000 active | AID 1461, 2008 | Q6W5P4 | Potency, µM (highest dose often 38.3 µM), actives largely listed as inhibitors | CHO-NPSR cells, cAMP TR-FRET, antagonist mode; also: nearly all actives have a fitted effect of over 50% in size
Target sequence (Q6W5P4 whole entry, looked up): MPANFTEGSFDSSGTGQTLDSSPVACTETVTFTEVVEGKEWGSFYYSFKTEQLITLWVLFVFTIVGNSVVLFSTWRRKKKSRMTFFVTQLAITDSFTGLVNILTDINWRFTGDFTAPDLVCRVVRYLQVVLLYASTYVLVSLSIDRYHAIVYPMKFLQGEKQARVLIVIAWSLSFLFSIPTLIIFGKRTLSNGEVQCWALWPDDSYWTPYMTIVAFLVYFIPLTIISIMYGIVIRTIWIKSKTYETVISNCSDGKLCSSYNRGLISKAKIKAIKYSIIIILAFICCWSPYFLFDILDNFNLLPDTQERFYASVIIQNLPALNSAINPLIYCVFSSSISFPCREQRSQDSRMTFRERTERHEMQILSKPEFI
JMJD2E inh: qHTS Assay for Inhibitors of Human Jumonji Domain Containing 2E (JMJD2E); Lysine-specific demethylase 4E (Homo sapiens), B2RXH2; JMJD2E catalytic domain, FDH-coupled NADH fluorescence (FDH is formaldehyde dehydrogenase); Potency, µM (doses to about 57.1 µM), most hits filed as inhibitors; 1.6% of 230,000 active; active = well fitted inhibition curve with a large enough effect, not every such curve was filed as active; inconclusive = small, poorly fitted or top-dose-only effect, or another doubt; inactive = no such curve, though single readings can be large or run the other way; also: nearly all actives have a fitted effect of over 50% in size
Tau FP inhib: qHTS for Inhibitors of Tau Fibril Formation, Fluorescence Polarization | Microtubule-associated protein tau (Homo sapiens), P10636 | Potency, µM (top dose mostly 57.7 µM), actives largely listed as inhibitors | AID 1468, 2008 | K18 P301L tau heparin fibrillization, Alexa594 FP, 6 h | 0.39% of 280,000 active; also: nearly all actives have a fitted effect of over 55% in size
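Read-out: fluorescence polarization of Alexa 594-labeled tau (0.24 uM), 555 nm excitation, 632 nm emission. Mixtures held 15 uM unlabeled K18 P301L, compound and 20 uM heparin, pH 7 acetate buffer, incubated 6 hr at 37 C.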
A number is an active result; - = inactive; ? = inconclusive; . = no result shown; ! = not active in a repeat; [ ] = another dose, or the depositor's remark. Only some compounds are listed: those with a hit (about 5.1% of all), similar ones and a draw of the others. Unless noted, calls follow the shape of the dose curve; as a rule, active = well fitted curve in the direction sought with a large enough effect; inconclusive = small, poorly fitted or top-dose-only effect, or another doubt; inactive = no such curve, though single readings can be large; an effect the other way counts as inactive or inconclusive.

SMILES | Tau ThT inhib | Tau fluor counter | PNC inhibitor | NPSR antag | JMJD2E inh | Tau FP inhib
CCOC(=O)c1sc2nc3c(SCC(=O)O)cc(C(=O)c4ccccc4O)cn3c(=O)c2c1C | ? | - | . | - | ? | -
CN(C)C(=S)Nc1ccc2c(c1)OCO2 | ? | - | . | - | - | -
COc1ccc(CNC(=O)C2CCN(Cc3nc(-c4ccc(Cl)cc4)oc3C)CC2)cc1 | - | - | . | . | . | -
O=C(OC(C(=O)NC1CCCC1)c1ccccc1F)c1ccco1 (stereo unspecified) | - | - | -139.2 | - | - | -
CCc1cccc(C)c1NC(=O)c1nc2ccccc2nc1N1CCCCC1 | - | - | . | . | . | -
COc1ccc(-c2nnc(C3CCN(S(=O)(=O)c4cccc(Cl)c4)CC3)o2)cc1 | ? | - | . | . | . | -
Cc1ccc(NC(=O)c2ccc(NC(=O)N3CCSc4ncccc43)cc2)c(Cl)c1 | - | - | . | . | . | -
CCN1CCN(c2nnc(-n3cccc3C(=O)Nc3cccc(OC)c3)s2)CC1 | - | - | . | . | . | -
C/C(=C\C[Si](C)(C)C)CCC=O | - | - | . | . | - | -
O=C(O)c1ccc(NC2=C(N3CCOCC3)C(=O)c3ccccc3C2=O)cc1 | 17.8µM | ? | ? | - | - | ?
COc1ccc(/C=N/NC(=O)c2nn(-c3ccc(Cl)cc3)c(=O)c3c(N)scc23)cc1 | 10µM | ? | - | - | ? | ?
O=C(Nc1ccccc1)N(CCCN1CCOCC1)Cc1ccccc1F | - | - | -108.9 | - | - | -
O=C1/C(=C\c2ccco2)SC(=S)N1c1ccc(O)cc1 | 18µM | ? | - | - | ? | -
CCOc1ccccc1NC(=O)c1cn(C2CCCC2)c(=O)c2c1c1ccccc1n2C | - | - | . | . | . | -
CCC1CN(S(=O)(=O)c2cc(-c3cc(C)no3)ccc2C)c2cc(Cl)ccc2O1 (stereo unspecified) | - | - | . | . | . | -
Cc1ccccc1NCc1ccc(O)c2ncccc12 | - | - | - | - | 7.1µM | -
COc1ccc2[nH]c3c(NCCN4CCCCC4)ncnc3c2c1 | - | - | - | ? | ? | -
COc1cc(NS(=O)(=O)c2ccc3[nH]c4c(c3c2)CCCCCC4)cc(OC)c1 | - | 8.9µM[quencher] | . | . | . | -
COc1ccc(NC(=O)c2c(Nc3ccccc3)sc(C(=O)c3ccc(F)cc3)c2N)cc1 | 11µM | ? | ? | - | - | -
CN(C)c1ccc(N=Nc2ccccc2C(=O)OCC(=O)Nc2ccccc2C(F)(F)F)cc1 | 5.01µM | ? | - | - | - | ?
O=C(Nc1ccc(N2CCN(C(=O)c3ccccc3)CC2)cc1)c1ccc([N+](=O)[O-])o1 | 4.47µM | ? | . | ? | - | -
Cc1cc(F)ccc1S(=O)(=O)Nc1ccc2c(c1)CCCN2C(=O)c1cccs1 | - | - | . | . | . | -
COc1ccc(OC)c(NC(=S)N(CCc2c(C)[nH]c3ccc(C)cc23)Cc2cccs2)c1 | - | 8.9µM[quencher] | - | - | - | -
O=C(CN1C(=O)C2(SCC(=O)N2c2cccc(F)c2)c2ccccc21)NCCc1ccccc1 (stereo unspecified) | - | - | . | . | . | -
COC(=O)CCC(=O)OC1(C)C(=O)C=C2C=C(C3CC3)N(C3CCCC3)C=C2C1=O (stereo unspecified) | -[11.5 µM] | -[11.6 µM] | . | - | -[11.4 µM] | -[11.6 µM]
SMILES | Tau ThT inhib | Tau fluor counter | PNC inhibitor | NPSR antag | JMJD2E inh | Tau FP inhib
CCN(CC)CCNc1cc(C)nc2c1C(=O)C(=O)C=C2N1CCCCC1 | 8.9µM | - | . | - | ? | ?
CCC(C)c1ccc(OCC(=O)Nc2ccc(-c3nc4ncccc4o3)cc2)cc1 (stereo unspecified) | ? | - | . | . | . | -
Cc1ccccc1C(=O)Nc1nc2nc(C)c(C)c(=O)n2[nH]1 | - | - | . | . | . | -
CCC(=O)Nc1nnc(SCC(=O)N2c3ccccc3CC2C)s1 (stereo unspecified) | - | - | - | - | - | -
COc1cc(C2Nc3ccc4ncccc4c3C3=C2C(=O)CC(C)(C)C3)cc(OC)c1O (stereo unspecified) | ? | - | - | - | 7.9µM | -
COc1ccc2c(c1)O[C@@H](c1ccc3c(c1)OCO3)[C@H](O)C2=O | - | - | . | . | - | -
COc1cccc(C2=CC(c3cccc(OC)c3OC)n3nnnc3N2)c1 (stereo unspecified) | - | - | -87 | ? | ? | -
O=C(NCC1CCCO1)c1ccc(S(=O)(=O)N2CCC(c3nc4ccc(Cl)cc4[nH]3)CC2)cc1 (stereo unspecified) | - | - | -100 | - | - | -
O=C(COc1ccccc1)NCC(=O)N/N=C/c1ccc(O)cc1O | - | - | . | - | 14µM | ?
CC(C)CC(=O)Nc1nnc(S(=O)(=O)N(C)Cc2ccc(Cl)cc2)s1 | - | - | . | . | . | -
CCOc1ccc(NC(=O)NCc2ccc3c(c2)CCN3C(C)=O)cc1 | ? | - | . | . | . | -
Cc1cccn2c(=O)c3cc(C(=O)Nc4ccc(Cl)c(Cl)c4)sc3nc12 | - | - | . | . | . | -
CN(C(=O)CSc1nc2ccc(NC(=O)c3cccs3)cc2s1)c1ccccc1 | - | ? | . | . | . | ?
COc1cccc(N2CC(NC(=O)C(c3ccccc3)c3ccccc3)CC2=O)c1 (stereo unspecified) | - | - | . | . | . | -
CCN1CCc2c(sc(NC(=S)NC(=O)c3ccco3)c2C(N)=O)C1 | ? | - | . | - | ? | -
COc1ccc(OC)c(C2CC(=O)N3CN(c4cccc(Cl)c4C)CSC3=C2C#N)c1 (stereo unspecified) | 28µM | ? | - | - | ? | 32µM
CCN(c1cccc(C)c1)S(=O)(=O)c1cc2c(cc1C)n(C)c(=O)c(=O)n2C | - | - | . | . | . | -
CC(C(=O)O)C1CCC2C3CC=C4CC(O)CC[C@@]4(C)C3CC[C@]12C (stereo partly specified) | - | - | . | . | - | -
O=C(/C=C/c1ccccc1)Nc1nc2n(n1)C(c1ccc(F)cc1)C=C(c1ccccc1)N2 (stereo unspecified) | - | - | . | . | . | -
CCN(CC)C(=O)c1c(-c2ccccc2)c(-c2ccccc2)nn(C)c1=O | - | - | . | . | . | -
Cc1ccc(S(=O)(=O)NNC(=O)C2CCN(Cc3ccccc3)CC2)cc1 | - | - | -100.0 | - | - | -
Cc1ccc(CCNC(=O)Cn2ncc3c(=O)oc4ccccc4c32)cc1 | - | - | . | . | . | -
O=c1c2cc3c(cc2n(Cc2ccc(Cl)cc2)c(=O)n1Cc1nc(-c2ccccc2)no1)OCO3 | - | - | . | . | . | -
